# Source: PubChem BioAssay (NCI)
# About 83,000 compounds went through this panel and 20% of them were active in at least one assay; those are over-represented in the sample as a whole.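 The test compound was applied at a single concentration to cells in 96-well plates for 48 hours, and percent growth was recorded.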 Unmarked numbers belong to inactive results. The source made the active and inactive calls.
# System: HL-60(TB) leukemia
# Assay: NCI-60 one-dose screen, 48 h (100 = growth as untreated, 0 = no growth, -100 = all killed)
# Settings: 10 µM unless noted
# Description: Growth inhibition of the HL-60(TB) human tumor cell line is measured as a screen for anti-cancer activity. Cells are grown in 96 well plates and exposed to the test compound for 48 hours. Compounds are tested at a single concentration, which is 10^-5 M for most compounds. The reported endpoint is percent growth (GI% or GIPRCNT), where numbers from 0 - 100% represent growth inhibition, and numbers from -100% - 0 represent cell death. For example, a value of 40 represents 60% growth inhibition. A value of 0 means no net growth occurred over the course of the experiment. A value of -40 indicates 40% of cells at the beginning of the experiment died by the end of the experiment. A value of -100 means all cells are dead at the end of the experiment.
# NCI-60 Human Tumor Cell Lines Screen was performed using the standard one-dose NCI protocol, which is described in more detail at https://dtp.cancer.gov/discovery_development/nci-60/default.htm.
# Compounds with GIPRCNT values below 10 were considered active. Activity score was based on GIPRCNT using the following formula: […]
# Score is 0 for GIPRCNT values of 100 or above, 50 for GIPRCNT values of 0, and 100 for GIPRCNT values of -100.
row,SMILES,growth
1,Nc1nnc(CS(=O)(=O)c2ccccc2)s1,105%
2,O=C(NC([Se])=NC1CCCCC1)c1ccccc1,16%
3,O=C(/C=C/c1ccccc1)c1nc2ccccc2n1Cc1ccc(Br)cc1,-14.4% (active)
4,O=c1[nH]c(=O)c2c(-c3cc4ccccc4oc3=O)ccnc2[nH]1,106%
5,COCCOCCOCCOc1ccc(-n2cc(-c3ccc(O[C@H]4O[C@@H]5OC6(C)CC[C@H]7[C@H](C)CC[C@@H]([C@H]4C)[C@@]57OO6)cc3)nn2)cc1,10.1%
6,COc1cc2cc(C(=O)N3C[C@@H](CCl)c4c3cc(OC(=O)N(CCC(=O)N3CCN(C)CC3)[C@H]3CCSSC3)c3ccccc43)[nH]c2c(OC)c1OC,-34.5% (active)
7,COc1ccc(-n2c(NC(=O)N3CCN(C)CC3)c(C#N)c3ccccc32)cc1,74.2%
8,COc1cc2c3c(n(CCCn4ccnc4)c(=O)c2cc1OC)-c1nc2c(cc1C3=O)OCO2,75.8%
9,NS(=O)(=O)c1ccc(-n2cc(-c3cccc(NC(=O)c4cc(C(F)(F)F)cc(C(F)(F)F)c4)c3)nn2)cc1,63.4%
10,O=C(CSc1nnc(-c2ccc(-c3nc4ccc(Cl)cc4[nH]3)cc2)o1)Nc1ccc(Br)cc1,29.7%
11,O=C(c1ccc(Cl)cc1)C1[C@H](c2ccc(Br)cc2)[C@@H](c2ccccc2)NC12C(=O)Nc1ccccc12 (stereo not given in full),-32% (active)
12,O=C(CNc1nc(-c2ccccc2)cs1)Nc1ccccc1,-30.5% (active)
13,O=C(/C=C/c1cccc(Br)c1)c1nc2ccccc2n1Cc1ccc(Br)cc1,-19.3% (active)
14,COc1ccc(/C=C/c2nc3ccccc3c(=O)n2CC(=O)Nc2ccccc2)cc1,94.1%
15,COc1cccc2nc(Nc3cccc(NC(=O)c4ccc(CN5CCCN(C)CC5)c(C(F)(F)F)c4)c3)ccc12,-54.3% (active)
16,O=C(/C=C/Nc1ccc(Cl)cc1)c1ccc2c(c1)Nc1ccccc1S2,92.7%
17,COc1cc(/C=C/C(=O)c2ccc(C)cc2)ccc1Oc1nc(Nc2ccc(F)cc2)nc(N(C)C)n1,41.7%
18,N/C(=N\N=C\c1ccc([N+](=O)[O-])cc1)c1c(N)nc(=S)[nH]c1-c1ccc(Cl)cc1Cl,103%
19,CN1CCN(Cc2ccc(C(=O)Nc3cccc(Nc4ccc5cc(O)ccc5n4)c3)cc2C(F)(F)F)CC1,-70.2% (active)
20,Cc1ccc(C2CC(c3ccc(S(=O)(=O)NCCNc4nc(N(C)C)nc(N5CCOCC5)n4)cc3)=Nc3c(N)nc(N)nc3N2)cc1 (stereo not given),35.8%

row,SMILES,growth
1,Fc1ccccc1CNc1nc(SCCN2CCOCC2)nc2c1cnn2CC(Cl)c1ccc(Br)cc1 (stereo not given),-22.8% (active)
2,N/C(=N\c1nc2ccccc2s1)NC(=O)NCCCCCCO,45.8%
3,COC(=O)C[C@](O)(CCC(C)C)C(=O)O[C@H]1C(OC)=C[C@@]23CCCN2CCc2cc4c(cc2[C@@H]13)OCO4,-38.5% (active)
4,O=C(/C=C/c1ccc(-c2ccccc2)cc1)c1nc2ccccc2n1Cc1ccc(F)cc1,21.1%
5,CN1C(=O)/C(=C/c2nccs2)SC1=S,89%
6,Nc1nn2c(-c3cc4cc(Br)ccc4oc3=O)ccnc2c1N=Nc1ccc(Br)cc1,98.5%
7,O=C(c1ccc(Cl)cc1)c1ccc(OCCCN2CCN(c3ccncc3)CC2)cc1,-3.36% (active)
8,C[C@@H]1[C@H]2C[C@@H](C[C@H]1NCc1nc3ccccc3n1C1CCCCCC1)C2(C)C,15%
9,C=C1CCC2C3(C)COC(c4c(F)cccc4F)OC3CCC2(C)C1CC(O)C1=CCOC1=O (stereo not given),81.6%
10,NS(=O)(=O)c1ccc(CCNC(=O)CSc2ccc(-c3ccc(Br)cc3)nn2)cc1,55.4%
11,O=C(Cc1ccc2c(c1)CN(C1CCC(=O)NC1=O)C2=O)NCc1cccc2ccccc12 (stereo not given),-24.9% (active)
12,Cc1cc(C)cc(C(=O)Nc2cccc(-c3cn(-c4ccc(S(N)(=O)=O)cc4)nn3)c2)c1,75.8%
13,CC(=O)c1ccc(Nc2nc(SC(C)C)nc(-c3ccccc3)c2C#N)cc1,93.6%
14,CC1(C)CC[C@]2(C(=O)O)CC[C@]3(C)C(=CCC4[C@@]5(C)C[C@@H](O)[C@@H]6OC(c7ccccc7F)OC[C@@]6(C)C5CC[C@]43C)C2C1 (stereo not given in full),2.91% (active)
15,C/C(=N\N=C\c1cc([N+](=O)[O-])ccc1Cl)c1ccc2c(c1)Nc1ccccc1S2,84.6%
16,CCN(C(=O)CN1C(=O)/C(=C/c2ccco2)SC1=S)C1CCS(=O)(=O)C1 (stereo not given),92.4%
17,Cc1ccc(C(=O)Nc2ccc(-n3c(C)nc4c(cnn4-c4ccccc4)c3=O)cc2)cc1,51.4%
18,COc1cc(-c2nc3ccc(C)cc3[nH]2)ccc1OCc1nnc(-c2ccccc2Br)o1,69.5%
19,Cc1occc1C(=O)NN1C(=O)/C(=C/C=C/c2ccc([N+](=O)[O-])o2)SC1=S,0.964% (active)
20,O=c1c2ccccc2nc(COc2ccccc2)n1/N=C/c1ccc(N2CCCC2)cc1,101%
